Results: PubChem BioAssay AID588343 (Broad Institute, 2011)
Screen size: about 1,200 compounds; about 650 (54%) were called active. About 5% were inconclusive and are not listed.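 How the source made its calls: active means signal-lowering curve whose fitted half-maximal concentration is at or below ten times the top valid dose tested; inconclusive means flat curve with 30 to 70% inhibition, or poor fit; inactive means signal increase, flat within 30%, or potency beyond limit.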 So high a share suggests a set chosen from earlier hits. A selection follows. Measured potencies and affinities stand elsewhere.

experiment: EBV LMP1 TES2 canonical NF-kB signalling blockers – cell-based, HEK293, luciferase, cherry-pick, dose response (AID 588343); conditions: HEK293 LMP1 TES2 NF-kB luciferase reporter, 16 h; series mostly up to 35 µM; activity change, negative = inhibition: at the top concentration;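 further: 0% = median of neutral control wells and -100% = MG132 positive control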

Row | Compound | activity change, negative = inhibition
1 | O=C(COc1ccc2ccccc2c1)NCCNC(=O)COc1ccc2ccccc2c1 | 33.9% (inactive)
2 | CNC(=O)C1=NCCCc2cc(OC)c(OC)cc21 | -2.99% (inactive)
3 | O=C(NC1CCCCC1)N1CCN(c2ccc([N+](=O)[O-])cc2)CC1 | -12.7% (inactive)
4 | COc1ccc(-n2nc(C(=O)c3cccs3)cc(-c3nc4ccccc4[nH]3)c2=N)cc1 | 3.98% (inactive)
5 | CNC(=S)N1N=C(c2cccs2)CC1c1ccc(F)cc1 (centres undefined) | 22.4% (inactive)
6 | O=C(CN1C(=O)C2C3C=CC(C3)C2C1=O)NCCC1=CCCCC1 (centres undefined) | 21.8% (inactive)
7 | O=C(COC(=O)c1ccc(S(=O)(=O)NCc2ccco2)cc1)Nc1ccc(Cl)cn1 | -7.56% (inactive)
8 | O=C(CN(Cc1cccs1)C(=O)CNS(=O)(=O)c1ccccc1)NCc1ccco1 | 5.03% (inactive)
9 | CC(=O)Nc1ccc(OCC(O)CNC(C)C)cc1 (centres undefined) | 9.4% (inactive)
10 | Cc1ccnc(NC(=O)c2cccc(NC(=O)c3ccc(Cl)c(Cl)c3)c2)c1 | 15.1% (inactive)
11 | CCOc1ccc(NC(=O)Cn2cc(C(=O)CC)c3ccccc32)cc1 | 7.48% (inactive)
12 | Cc1cc(OCC(=O)Nc2cnn(CCCC(=O)O)c2)ccc1Cl | -10.7% (inactive)
13 | COc1ccc(NC(=O)Cn2nnc(C(=O)NCc3ccccc3)c2N)c(OC)c1 | 8.34% (inactive)
14 | COC(=O)c1cccc(COC(=O)c2ccccc2NC(=O)c2ccco2)c1 | -0.414% (inactive)
15 | COc1cccc(-c2nc(NCc3ccccc3)c3ccccc3n2)c1O | 21.1% [at 11 µM] (inactive)
16 | COc1ccc(NC(=O)C[C@H]2C(=O)N(CCc3ccccc3)C[C@@H]2c2ccc(OC)cc2)cc1 | 18.3% (inactive)
17 | COc1ccc(NC(=O)NCCN2CCc3ccccc3C2)cc1 | -2.14% (inactive)
18 | Cn1cccc1CC(=O)NNC(=S)Nc1ccccc1Cl | 3.06% (inactive)
19 | COc1ccc(C(CNC(=O)Nc2ccccc2)N2CCN(C)CC2)cc1 (centres undefined) | -9.47% (inactive)
20 | C=CCN(c1ccc(C(=O)Nc2ccc3c(c2)n(C)c(=O)n3C)cc1)S(C)(=O)=O | 22% (inactive)
21 | O=C(Nc1ccc2c(c1)C(=O)OC2)c1ccc(C(F)(F)F)cc1 | -6.81% (inactive)
22 | CCNc1nc(CN2CCOCC2)nc2sc3c(c12)CCC3 | 14.5% (inactive)
23 | COc1cccc(C2Nc3ccc4ccccc4c3C3=C2C(=O)CC(C)(C)C3)c1OCC(=O)O (centres undefined) | 24.8% (inactive)
24 | O=C(CN1C(=O)CCOc2ccccc21)Nc1ccc(Cl)c(S(=O)(=O)N2CCOCC2)c1 | -6.94% (inactive)
25 | COc1ccc(C(c2sc3nc(C)nn3c2O)N2CCC(C(N)=O)CC2)cc1OC (centres undefined) | -11.1% (inactive)
26 | CC1=C(CC(=O)O)c2cc(F)ccc2C1=Cc1ccc(S(C)(=O)=O)cc1 | 1.68% (inactive)
27 | O=C(Nc1ncc(Br)s1)C(Cc1ccccc1)n1cccc1 (centres undefined) | 1.83% (inactive)
28 | COc1ccc(NC(=O)N(CCN2CCCC2)Cc2cc3cc(OC)c(OC)cc3[nH]c2=O)cc1 | -2.6% (inactive)
29 | CCOC(=O)c1cc(-c2ccccc2)n(CC(=O)Nc2cccc(OC)c2)c1C | -5.78% (inactive)
